# Laboratory results taken from PubChem BioAssay (Tox21).
# Inconclusive results are not listed. Where a call stands in place of a potency, no number is given. The source made the active and inactive calls. Calls follow the shape of the dose curve; as a rule, active = well fitted activation curve with a large enough effect in the repeat runs; inconclusive = weak or mixed curves, or effect the other way; inactive = no such curve, though single readings can be large or run the other way.
# Test: qHTS assay to identify small molecule agonists of the estrogen related receptor signaling pathway with the pleiotropic PPARgamma coactivator (PGC) from Tox21 10K library (AID 1224842); also: nearly all actives have a fitted effect of over 15% in size
# Settings: PGC/ERR reporter cell line, luciferase ONE-Glo, 18 h; series mostly up to 92.4 µM
# Text: National Center for Advancing Translational Sciences [NCATS] NIH Chemical Genomics Center [NCGC] U.S. Environmental Protection Agency [EPA] National Institutes of Environmental Health Sciences [NIEHS] National Toxicology Program [NTP] Assay overview: Estrogen related receptors (ERRs), the first orphan nuclear receptors discovered, play an important role in the control of cellular energy metabolism. ERRs are required for high-energy production in response to the environmental challenges. The pleiotropic PPARgamma coactivator (PGC) is a major partner of ERR and a key regulator in energy homeostasis. Together they have been implicated in the etiology of metabolic disorders such as Type 2 diabetes and metabolic syndrome. ERR-alpha was also identified as an adverse marker for breast cancer progression; ERR-alpha-positive tumors have a poor prognosis. To screen and to identify environmental compounds that perturb the PGC/ERR signaling pathways could provide valuable information for potential therapeutic or preventive measures in the treatment of metabolic disease. For identifying PGC/ERR agonists, PGC/ERR cell line (provided by NTP) has been used to screen Tox21 10K library.
# Assay Protocol Summary: The PGC/ERR cells were dispensed at 2,000 cells/5 ul/well in 1536-well white plates using a Multidrop dispenser. After the assay plates were incubated at a 37 C/5% CO2 incubator for 6 hours, 23 nL of compounds dissolved in DMSO, positive and negative controls or DMSO only was transferred to the assay plate by a pin tool. The plates were incubated at 37 C for 18 hours. 4 ul/well of One-Glo reagent was added into the assay plates using a Flying Reagent Dispenser. After 30-minute incubation at room temperature, the luminescence intensity in the plates was measured using a ViewLux plate reader.
Structure (SMILES),Potency,activation
CCN1CCCC1CNC(=O)c1cc(S(=O)(=O)CC)c(N)cc1OC (stereo not given),inactive,–
Cc1cccc([N+](=O)[O-])c1C(=O)O,inactive,–
Oc1c(Cl)cc(Cl)cc1Sc1cc(Cl)cc(Cl)c1O,inactive,–
O=C(Nc1ccccc1SSc1ccccc1NC(=O)c1ccccc1)c1ccccc1,inactive,–
CN1C(=O)c2ccc([N+](=O)[O-])cc2C1=O,inactive,–
CCOc1ccc2c(c1)C(C)=CC(C)(C)N2,inactive,–
CCCCCCCCCCCCCCCCCl,–,5.12% [at 19 µM] (inactive)
CC(=O)CC(=O)Nc1ccc2[nH]c(=O)[nH]c2c1,inactive,–
O=C(O)CCc1ccccc1,inactive,–
Cc1cccc(O)c1C,inactive,–
CCCCCC(=O)O[C@]1(C(C)=O)CC[C@H]2[C@@H]3CCC4=CC(=O)CC[C@]4(C)[C@H]3CC[C@@]21C,inactive,–
CCCC(=O)c1ccccc1,inactive,–
NC(N)=Nc1nc(CSCC/C(N)=N/S(N)(=O)=O)cs1,inactive,–
CCN(CC)C(=O)Nc1ccc(OCC(O)CNC(C)(C)C)c(C(C)=O)c1 (stereo not given),inactive,–
Nc1ccc(O)cc1,inactive,–
CCOC(=O)C(C)C(C)=O (stereo not given),inactive,–
CCC(CO)(CO)COCC(CC)(CO)CO,inactive,–
NC(Cc1ccc(Cl)cc1)C(=O)O (stereo not given),–,0.108% [at 0.349 µM] (inactive)
CC(C)C(=O)c1c(C(C)C)nn2ccccc12,inactive,–
CC[C@]1(O)C[C@@H]2CN(CCc3c([nH]c4ccccc34)[C@@](C(=O)OC)(c3cc4c(cc3OC)N(C)[C@H]3[C@@](O)(C(=O)OC)[C@H](OC(C)=O)[C@]5(CC)C=CCN6CC[C@]43[C@@H]65)C2)C1,inactive,–

Structure (SMILES),Potency,activation
Cc1c(O)cccc1C(=O)N[C@@H](CSc1ccccc1)[C@H](O)CN1C[C@H]2CCCC[C@H]2C[C@H]1C(=O)NC(C)(C)C,inactive,–
C#CC(C)(CC)OC(=O)c1ccccc1C(=O)O (stereo not given),inactive,–
CCn1c2ccccc2c2cc(N)ccc21,inactive,–
CC1=CC(=O)c2ccccc2C1=O,inactive,–
Cc1ccc(-c2cc(C(F)(F)F)nn2-c2ccc(S(N)(=O)=O)cc2)cc1,inactive,–
CCCCCCC(O)CCCCCCCCCCC(=O)O (stereo not given),inactive,–
COC(=O)[C@H]1[C@H]2C[C@@H]3c4[nH]c5cc(OC)ccc5c4CCN3C[C@H]2C[C@@H](OC(=O)c2cc(OC)c(OC)c(OC)c2)[C@@H]1OC,inactive,–
C=CC(=O)OCCCCCCCC,inactive,–
CC1=C(C=O)C(C)(C)CC=C1,inactive,–
CCCCC/C=C/CC1CC(=O)OC1=O (stereo not given),inactive,–
COc1ccc(COC(C)=O)cc1,inactive,–
COC(c1ccccc1)(c1ccccc1)[C@H](Oc1nc(C)cc(C)n1)C(=O)O,inactive,–
CCC(C)(Oc1ccc(C2(c3ccc(OC(C)(CC)C(=O)O)cc3)CCCCC2)cc1)C(=O)O (stereo not given),inactive,–
c1cnc2cc3c(cc2n1)C1CNCC3C1,inactive,–
O=C(O)Cn1cnnn1,inactive,–
CCn1cc(C(=O)O)c(=O)c2cc(F)c(N3CCNC(C)C3)c(F)c21 (stereo not given),inactive,–
Cc1cccc2n[nH]nc12,inactive,–
CC1COC(=O)O1 (stereo not given),inactive,–
COc1ccc(Cc2cnc(N)nc2N)cc1OC,inactive,–
C=CS(=O)(=O)O,inactive,–
